Source: PubChem
Most compounds without a hit are left out; they make up all but 1.4% or so of the library.
Polio RdRp inh: inhibitors of poliovirus RNA polymerase binding and polymerization; P03300; poliovirus polymerase elongation, fluorescence polarization; stronger effect = lower value; % elongation, % (compound at 16.7 µg/mL); hit rate 0.66% among 150,000; AID 588519; in the data active means % elongation below about 90%
Target sequence (P03300 1749-2209 limits assumed): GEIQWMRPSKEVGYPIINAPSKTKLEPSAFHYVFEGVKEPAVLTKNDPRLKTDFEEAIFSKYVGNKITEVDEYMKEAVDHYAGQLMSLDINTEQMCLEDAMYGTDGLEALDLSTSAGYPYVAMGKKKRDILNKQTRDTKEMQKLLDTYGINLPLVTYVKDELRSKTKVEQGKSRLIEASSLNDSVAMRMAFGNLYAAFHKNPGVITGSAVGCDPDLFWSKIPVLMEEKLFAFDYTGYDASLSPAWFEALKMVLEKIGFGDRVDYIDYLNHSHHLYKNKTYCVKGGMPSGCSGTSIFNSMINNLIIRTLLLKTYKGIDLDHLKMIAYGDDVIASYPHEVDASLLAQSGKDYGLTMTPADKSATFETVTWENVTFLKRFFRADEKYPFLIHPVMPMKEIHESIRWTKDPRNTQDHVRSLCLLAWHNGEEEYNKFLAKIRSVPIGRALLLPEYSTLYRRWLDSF
MbtI inh: inhibitors of Mycobacterium tuberculosis siderophore enzyme MbtI; inhibition, % (test concentration not listed); P9WFX0; purified MbtI enzyme, fluorescence intensity read-out; hit rate 0.89% among 100,000; AID 493033; in the data active means inhibition mostly above about 56%, no sharp cut-off; inactive means mostly below about 77%
MenB inh: blocks the Mycobacterium tuberculosis MenB enzyme; hit rate 0.43% among 100,000; inhibition, % (no concentration beside the values); MenB enzyme assay, absorbance read-out; AID 540299; in the data active means inhibition above about 21%, passing the limit was not always enough
AID504770: growth inhibitors of E. coli YBA685 in a screen for V. cholerae RctB (chromosome II replication) inhibitors; E. coli YBA685 rctB-dependent plasmid, OD600 growth, 3 h; stronger effect = lower value; z-score (test concentration not listed); hit rate 0.27% among 130,000; in the data active means z-score below about -2, passing the limit was not always enough
Each line names hits and unclear results; the compound was inactive in the other large screens; ! = not active in a repeat.

Cc1ccc(C)n1-n1cnnc1	none (no result: Polio RdRp inh, MbtI inh, MenB inh)
O=C1C=CC(=O)C(C2=C3C(=O)N(Cc4ccccc4)CC(=O)N3CCC2)=C1	MbtI inh 100.2
CCOc1ccc(-n2c(=O)c3c(C)c(C)sc3n(Cc3ccc(C(C)(C)C)cc3)c2=O)cc1	none (no result: MbtI inh, MenB inh, AID504770)
S=C(Cc1ccc2c(c1)OCCO2)N1CCOCC1	Polio RdRp inh 83, MbtI inh 92
O=C(NCc1ccccc1)C1CCC1	none (no result: MbtI inh)
COc1ccc(C(=O)Nc2nccs2)c(F)c1	AID504770 -3
COc1cc2c3nc4n(c(=O)c3n(CC(=O)N3CCCCC3C)c2cc1OC)CCS4 (centres undefined)	none
c1coc(CNc2nc(C34CC5CC(CC(C5)C3)C4)cs2)c1	MbtI inh 59
O=C(Nc1nc(-c2ccccc2)cs1)C1CCC1	none
COC(=O)C1=C(Nc2ccccc2NC(=O)c2ccccc2C(=O)O)CSC1	none
COc1ccc(CCN2C(=O)CC(=O)NC2=S)cc1OC	none
N#CSC(C#N)Cc1ccc(Cl)c(Cl)c1 (centres undefined)	MbtI inh 89.1, AID504770 -4.15 (no result: MenB inh)
O=C(O)CN=C1NC2(CCCC2)Cc2ccccc21	MenB inh 33.8
COc1ccc(CCC(C)N)cc1 (centres undefined)	none
CCOC(=O)c1c(C)[nH]c(C)c1S(=O)(=O)N1CCCC(C(=O)NCc2ccc(Cl)cc2)C1 (centres undefined)	none (no result: MbtI inh, MenB inh, AID504770)
O=c1c2ccccc2n2c(-c3ccc(Cl)cc3)nnc2n1CCc1ccccc1	Polio RdRp inh 74 (no result: MbtI inh, MenB inh, AID504770)
Cc1ccccc1OCC(=O)Nc1ccc(S(=O)(=O)NC(C)(C)C)cc1	none (no result: Polio RdRp inh, MbtI inh, MenB inh)
CCn1c(-c2cc(OC)ccc2OC)csc1=Nc1ccc(O)cc1	Polio RdRp inh 87, MbtI inh 66
Cc1ccccc1N(C(=O)CCc1c(C)noc1C)c1nc2ccccc2s1	none
Nc1nc(NC(=O)CCC(=O)O)nn1-c1ccccc1	MenB inh 30.3
Nc1cccc2cccc(C(=O)O)c12	Polio RdRp inh 89.0 (no result: MenB inh)
Cc1cc(NC2CCCCC2)nc2ccc(N)cc12	none (no result: Polio RdRp inh, MenB inh, AID504770)
Cc1ccccc1Nc1nn2c(=O)c3ccc(C(=O)NCc4ccccc4)cc3nc2s1	none (no result: MbtI inh, MenB inh, AID504770)
CC(C)(C)c1ccc(O)c(N)c1	MbtI inh 99
CCOc1ccccc1NC(=O)CS	MbtI inh 82.9
Cc1sc2c(c1C)C1=NS(=O)(=O)CCN1C=N2	Polio RdRp inh 76
COc1cc(C(=O)NC(=S)N2CCCCCC2)cc(OC)c1OC	none
COc1ccc(CCNC(=S)N2CCCC2)cc1OC	none
CCOC(=O)c1cn(CC)c2cc(N3CCCC3)c(F)cc2c1=O	none
CCOC(=O)c1sc(N)c(C(=O)OCC)c1C	Polio RdRp inh 79 (no result: MbtI inh)
N#Cc1c(N)cc(N)nc1SCc1ccc(Cl)c(Cl)c1	none
COc1ccc(OC)c(CNC(=O)c2ccc(N3Cc4ccccc4Oc4ncccc43)s2)c1	none (no result: MbtI inh, MenB inh, AID504770)
O=S(=O)(c1ccc(N2CCC(CNc3nc4ccccc4s3)CC2)cc1)N1CCOCC1	MenB inh 39
C=CCn1c(-c2ccncc2)n[nH]c1=S	MbtI inh 69.6
Cc1[nH]c2ccccc2c1C(C#N)(C#N)C1C(=O)c2ccccc2C1=O	none (no result: MenB inh)
CC(=O)Nc1nc(NC(C)=O)n(-c2ccccc2)n1	none
CN(C)c1ccc(/C=C/c2noc(-c3ccccc3O)n2)cc1	none (no result: MbtI inh, MenB inh, AID504770)
O=C(c1cnccn1)N(Cc1ccc(Cl)cc1)Cc1cc2cc3c(cc2[nH]c1=O)OCCO3	MenB inh 25
COC(=O)c1c(-c2ccccc2)csc1N	MbtI inh 59
Cc1ccc(C)n1-c1ccc(C(=O)NCC(=O)O)cc1	Polio RdRp inh 69
N#CCCN(N)C1=NS(=O)(=O)c2ccccc21	none
C=CCN1C(=O)S/C(=C\c2ccc(CC)s2)C1=O	none
CCOC(=O)c1c(NC(=O)c2cc(-c3ccc(OC)cc3)on2)sc(C)c1C	Polio RdRp inh 84.0 (no result: MbtI inh, MenB inh, AID504770)
Cc1ccc(C)n1-c1cccc(C(=O)O)c1	Polio RdRp inh 34.0 (no result: MbtI inh)
CCOC(=O)c1sc(S(C)=O)c2c1CCCC2=O (centres undefined)	MbtI inh 63
COc1ccc2c(c1)Cc1sc(NC(=O)c3cccc(Cl)c3)nc1-2	Polio RdRp inh 63 (no result: MbtI inh, MenB inh, AID504770)
Cc1noc(C)c1CSc1ccccc1C(=O)OC(C)C(=O)N1CCOCC1 (centres undefined)	none
Cc1ccc(C)c(N2CCN(C(=O)c3cn(CC(C)C)c(=O)c4c3c3ccccc3n4C)CC2)c1	none (no result: MbtI inh, MenB inh, AID504770)
NC(C(=O)O)c1ccccc1F (centres undefined)	none (no result: Polio RdRp inh, MbtI inh, MenB inh)
Cc1ccc(C(=O)Nc2cccc(O)c2)cc1	AID504770 -2.4
CCCNCc1ccccc1	MenB inh 32
O=C(Oc1ccc(-c2nnco2)cc1)c1cc(-c2ccccc2)nn1-c1ccccc1	none
Cc1nc2ccc(N=Cc3ccc(Br)cc3)cc2s1	AID504770 -2.4
CCOCCCN=C1SCC(CC)N1C(=O)c1ccc(C#N)cc1 (centres undefined)	Polio RdRp inh 89
C/C=C/c1c(F)c(F)c(Oc2ccc(C(=O)O)cc2)c(F)c1F	none
CCc1cccc(NC(=O)C2COc3ccccc3O2)c1 (centres undefined)	none
CC1=C/C(=N\Nc2ccccc2Cl)CC1	MbtI inh 72.2
O=C(Nc1ccc(-c2nc3cc(Cl)ccc3o2)cc1)c1cc2ccccc2o1	Polio RdRp inh 49 (no result: MbtI inh, MenB inh, AID504770)
O=C(c1ccco1)N1CCN(C(=O)c2ccco2)CC1	none
Cc1cccc(C(=O)c2c(N3CCOCC3)[nH]c(=O)c3ccccc23)c1	Polio RdRp inh 68
Nc1nc(=Nc2ccccc2)ss1	AID504770 -4.2 (no result: MbtI inh)
Cc1ccc(S(=O)(=O)N2CCN(Cn3nc(C)sc3=S)CC2)c(C)c1	MbtI inh 68
COc1ccc(C(=O)Nc2nc3c(s2)Cc2cc(OC)ccc2-3)cc1	Polio RdRp inh 67 (no result: MbtI inh, MenB inh, AID504770)
NC(=S)c1ccccc1N	Polio RdRp inh 55
O=S(=O)(c1ccc2nc(Nc3ccc(Br)cc3F)ccc2c1)N1CCCC1	none (no result: MbtI inh, MenB inh, AID504770)
COc1ccc(-c2c(C)nn3c4c(cnc23)C(=O)CC(c2ccccc2)C4)cc1 (centres undefined)	none (no result: MbtI inh, MenB inh, AID504770)
Cc1[nH]n(-c2ccc(Cl)cc2)c(=O)c1C=O	MbtI inh 70.9
O=C(Nc1nccs1)c1cccc(Cl)c1	none
Cc1cccc2nc(=S)n(C(=O)c3ccc(F)cc3)n12	Polio RdRp inh 74 (no result: MbtI inh)
Cc1ccc(-n2c(C)nc3c(cnn3-c3ccccc3)c2=O)cc1	Polio RdRp inh 82 (no result: MbtI inh, MenB inh, AID504770)
NC1=NN(c2ccccc2)C(=O)C1	none (no result: MbtI inh)
CN(Cc1nc(-c2ccccc2)no1)C(=O)N1CCOCC1	none
Nn1c(Cc2ccccc2)n[nH]c1=S	MbtI inh 98.9
Cc1ccc2c(c1)c1c(c(=O)n(-c3cccc(Cl)c3)c(=O)n1CC(N)=O)n2C	none (no result: MbtI inh, MenB inh, AID504770)
COc1ccc2c(c1)Cc1sc(NC(=O)c3ccc(Cl)cc3)nc1-2	Polio RdRp inh 88 (no result: MbtI inh, MenB inh, AID504770)
O=C(O)/C=C/c1ccco1	none
COc1ccc(S(=O)(=O)N2CCC(NC(=O)c3ccccc3)CC2)cc1	MenB inh 33
Cc1ccc(CNC(=O)CN2NS(=O)(=O)c3ccccc3C2=O)cc1	MbtI inh 91.2
COC(=O)CC1C(=O)NCCN1C(=O)CSc1nc2ccccc2s1 (centres undefined)	MbtI inh 97
CCN(CC)C(=O)Oc1cc(C(F)(F)F)nc(-c2ccc(Cl)cc2)n1	none (no result: Polio RdRp inh, MbtI inh, MenB inh)
